High-throughput results (PubChem BioAssay)
ELG1 genotox = inducers of genotoxicity in HEK293T ELG1-luciferase cells; HEK293T ELG1-luciferase reporter, luminescence, 16 h; AID 504466; 330,000 compounds, 1.3% hits; Potency, µM (top dose mostly 46 µM), without a hit: top-dose activity change, positive = activation, usual class: activators; also: % of control where 0% means no effect; nearly all actives have a fitted effect of over 60% in size
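DMSO vehicle served as control against compound-treated ELG1-luciferase HEK293T cells; exposure lasted 16 hr at 37 °C and 5% CO2, followed by ONE-Glo luminescence detection after 30 min.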
NPC1 prom act = NPC1 promoter activation; 320,000 compounds, 2.4% hits; Potency, µM (doses to about 9.22 µM), without a hit: at the highest dose activation, actives largely listed as activators; Huh7 NPC1 promoter luciferase reporter, 24 h; also: % of control where 0% means no effect; nearly all actives have a fitted effect of over 60% in size
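Readout is luciferase luminescence, reflecting NPC1 promoter activation in stably transfected Huh7 cells after 24 h compound exposure at 37 °C in reduced-serum medium with 10% FBS.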
Rab9 promoter act = activates the Rab9 promoter; AID 485297; Huh7 Rab9 promoter-luciferase reporter, luminescence, 24 h; Potency, µM (highest dose often 9.22 µM), for inactives: top-dose activation, negative = inhibition, actives largely listed as activators; 320,000 compounds, 2.8% hits; also: % of control where 0% means no effect; nearly all actives have a fitted effect of over 60% in size
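Measured in stably transfected Huh7 cells bearing a Rab9 promoter–luciferase construct: 24 h compound treatment at 37 °C, followed by luminescence detection.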
ELG1 repair inh = inhibitors of ELG1-dependent DNA repair in HEK293T cells; Potency, µM (titrated, usually from 46.1 µM), without a hit: at the highest dose activity change, negative = inhibition, actives largely listed as inhibitors; AID 504467; HEK293T ELG1-luciferase reporter, luminescence, 16 h; DNA damage induced by 5-fluorouridine; 330,000 compounds, 2.3% hits; also: % is scaled to controls: 0 for no effect and ±100 for the full control effect; nearly all actives have a fitted effect of over 55% in size
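Overnight (16 hr) co-exposure of 2,000 cells/well to 5-fluorouridine and compound at 37 °C preceded detection. Luciferase was quantified via ONE-Glo luminescence; loss of signal denotes inhibition.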
FLuc counter = inhibits or activates purified firefly luciferase, miR-21 counter-screen. P08659. purified FLuc, Km substrates, luminescence inhibition. Potency, µM (series often up to 57.5 µM), without a hit: at the highest dose activity change, negative = inhibition, usual class: inhibitors. 360,000 compounds, 6.9% hits. AID 588342;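 also: plate controls were vehicle for no effect and reference inhibitor for full effect; nearly all actives have a fitted effect of over 55% in size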
Target sequence (P08659 whole entry, looked up): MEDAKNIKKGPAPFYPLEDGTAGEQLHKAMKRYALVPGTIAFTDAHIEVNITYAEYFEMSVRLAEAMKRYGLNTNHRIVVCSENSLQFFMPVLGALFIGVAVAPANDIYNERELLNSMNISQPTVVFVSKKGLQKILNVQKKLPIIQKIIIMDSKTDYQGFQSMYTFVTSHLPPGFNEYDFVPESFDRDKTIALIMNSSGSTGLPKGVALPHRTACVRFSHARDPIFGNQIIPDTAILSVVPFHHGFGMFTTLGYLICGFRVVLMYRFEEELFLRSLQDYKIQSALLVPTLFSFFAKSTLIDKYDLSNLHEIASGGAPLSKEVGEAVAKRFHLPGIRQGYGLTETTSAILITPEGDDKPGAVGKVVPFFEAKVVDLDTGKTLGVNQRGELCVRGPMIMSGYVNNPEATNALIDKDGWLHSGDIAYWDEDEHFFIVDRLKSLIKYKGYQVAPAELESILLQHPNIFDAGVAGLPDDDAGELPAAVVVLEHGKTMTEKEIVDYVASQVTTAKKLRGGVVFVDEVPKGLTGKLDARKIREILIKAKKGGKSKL
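Purified P. pyralis luciferase (10nM final) with 10uM D-luciferin and 10uM ATP (Km levels) in 50mM Tris acetate pH 7.5, 10mM Mg acetate, 0.01% Tween-20, 0.05% BSA; qHTS 6-point titration, ~60 µM downward; luminescence read.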
SMN2 splice up = enhancers of SMN2 splice variant expression. HEK293 SMN2-luciferase splicing reporter, luminescence, 30-36 h. AID 1458. 210,000 compounds, 2.8% hits. Potency, µM (top dose mostly 46.1 µM), inactives show at the top dose activity change, positive = activation, actives largely listed as activators; also: % of control where 0% means no effect; nearly all actives have a fitted effect of over 55% in size
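qHTS luciferase splicing reporter: luminescence rises when SMN2 exon 7 is included in transfected HEK293 cells. Compound exposure lasted 30-36 h at 37C, with 4.5 mM final sodium butyrate as control, followed by a ONE-Glo read.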
* = called active by the depositor; ? = inconclusive; · = not tested or not shown; ! = a repeat was not active; [ ] = remark or other dose. Hits are enriched below; roughly 9.4% of the tested compounds scored in any of these assays. Calls follow the shape of the dose curve; as a rule, active = well fitted curve in the direction sought with a large enough effect; inconclusive = small, poorly fitted or top-dose-only effect, or another doubt; inactive = no such curve, though single readings can be large; an effect the other way counts as inactive or inconclusive. Potency is read from the fitted curve at half-maximal effect.

SMILES | ELG1 genotox | NPC1 prom act | Rab9 promoter act | ELG1 repair inh | FLuc counter | SMN2 splice up
CC(C)CNC(=O)COCc1cc(-c2ccc3c(c2)OCO3)on1 | ? | 20% | 28% | ? | ? | ·
CCc1ccc(OCC(=O)Nc2ccncc2)cc1 | -2% | 0% | 2% | 5% | 11µM* | ·
CC(=O)c1[nH]c(C)c(C(=O)NCc2ccc(Cl)cc2)c1C | · | · | · | · | -9% | ·
CCOc1ccc2nc(N3CCCC(C(=O)Nc4ccc(OC)c(Cl)c4)C3)sc2c1 (configuration not stated) | · | · | · | · | 3µM* | 20µM*
CCn1cc2nc(SCC(=O)Nc3ccc(OC)c(OC)c3)n(Cc3ccc(OC)cc3)c(=O)c2n1 | 7% | -1% | 8% | -16% | 17µM* | ·
O=C(COc1ccc2c(c1)CCC2)Nc1ccccn1 | ? | 4µM* | 3.2µM* | ? | 0.17µM* | ·
Cc1c(CNCc2ccc(OC(C)C)cc2)c(C(=O)O)c(C)n1Cc1ccc(Cl)cc1 | · | · | · | · | -2% | 16%
COc1ccc(OCc2cccc(C(=O)Nc3ccc(CN4CCCCC4)cc3)c2)cc1 | ? | 1.1µM* | 0.89µM* | ? | 12µM* | 1.8µM*
COc1cccc(C(=O)NCc2cn3cccc(C)c3n2)c1 | · | · | · | · | 5% | ·
CC(=O)c1c(C)[nH]c(C(=O)CSc2ccc(F)cc2)c1C | 6% | ? | 17% | ? | 13µM* | ·
CC(C)(C)c1ccc(OCC(=O)Nc2ccncc2)cc1 | -6% | -2% | 1% | -5% | 6µM* | ·
CCOc1ccc(C(=O)NCc2ccco2)cc1 | ? | 22% | 22% | ? | ? | 9%
O=C(c1cnn2c1NC(c1ccco1)CC2C(F)(F)F)N1CCN(c2cccc(Cl)c2)CC1 (configuration not stated) | -16% | -7% | -8% | 10µM* | 6% | -54%
CC1Cc2ccccc2N1C(=O)COC(=O)c1c2c(nc3ccccc13)CCCCC2 (configuration not stated) | -13% | 11% | 12% | 13µM* | ? | -16%
CCOc1cc(/C=N/Nc2nc(Nc3ccccc3)nc(N3CCCCC3)n2)ccc1OCC(=O)O | -2% | 0% | 25% | 12% | 1.1µM* | -3%
COc1ccc(-c2c[n+](CC(=O)c3cccs3)c3n2CCC3)cc1 | -11% | 1% | -3% | 23µM* | 0% | ·
CCCCOc1ccc(CSc2ncn[nH]2)cc1 | 14% | ? | ? | ? | 7.6µM* | 10%
O=C(CSC1=Nc2ccccc2C2=NC(CCC(=O)NC3CCCCC3)C(=O)N12)Nc1cccc(C(F)(F)F)c1 (configuration not stated) | · | · | · | · | 2% | 12%
Cc1ccc2[nH]c(=O)c3cc(C(=O)NCc4cccc(Cl)c4)sc3c2c1 | · | · | · | · | 1% | -1%
COc1ccc(S(=O)(=O)NCc2ccncc2)cc1OC | -1% | -7% | -20% | 7.3µM* | 4% | -47%
O=C(Nc1cccc(-c2nc3ccccc3[nH]2)c1)c1c(F)cccc1F | · | · | · | · | 12µM* | 10%
CCC(CC)C(=O)Nc1nnc(S(=O)(=O)N2c3ccccc3CC2C)s1 (configuration not stated) | -5% | -2% | 0% | -12% | 17µM*! | ·
O=C(COc1ccc(Cl)cc1)c1ccc(O)cc1O | ? | 30% | ? | ? | 8.5µM* | ·
CCC(C(=O)O)n1ccc2cc(S(=O)(=O)N3CCCCC3)ccc21 (configuration not stated) | · | · | · | · | -19% | -1%
COc1ccc(C2=CC(c3ccc(F)cc3)n3ncc(C(=O)Nc4ccc(C)cc4)c3N2)cc1 (configuration not stated) | · | · | · | · | 1% | ·
SMILES | ELG1 genotox | NPC1 prom act | Rab9 promoter act | ELG1 repair inh | FLuc counter | SMN2 splice up
CCc1ccccc1NC(=O)Nc1cc(C(=O)NCc2cccc(F)c2)ccc1N1CCCC1 | · | · | · | · | 0% | ·
CC1(C)CC(=O)c2c(O)cc(OCc3ccc(Br)cc3)cc2O1 | 2.6µM* | 2.5µM* | 2.8µM* | ? | 3µM* | ?
CC(=O)[C@]1(O)Cc2c(O)c3c(c(O)c2[C@@H](O[C@H]2C[C@H](N)[C@H](O)[C@H](C)O2)C1)C(=O)c1ccccc1C3=O | · | -37%[46.1 µM] | -44%[46.1 µM] | · | · | -69%
CSc1nnc(-c2cc3c(s2)-c2ccccc2CC3)o1 | ? | 12% | ? | ? | 4.8µM* | 18µM*
COc1ccc(C(=O)n2nc(-c3ccco3)nc2NCc2cccs2)cc1OC | · | · | · | · | ? | 13%
Cc1ccc(-c2nc3cc(C(C)C)ccc3o2)cc1NC(=O)c1cc([N+](=O)[O-])ccc1N1CCOCC1 | · | · | · | · | 1.3µM* | -46%
COc1ccc(CNC(=O)c2cc3ccccc3oc2=O)cc1 | 0% | -5% | -1% | 0% | ? | ·
Cc1c(CC(=O)N[C@H](C(=O)O)C(C)C)c(=O)oc2cc3c(cc12)CCC(C)(C)O3 | ? | 2.8µM* | 1.8µM* | ? | 11µM* | ·
Cc1ccccc1C(=O)Nc1nnc(S(=O)(=O)N2CCCCCC2)s1 | 0% | -7% | 0% | ? | 13µM*! | ·
CCN(CC)C(=O)CSc1ncnc2sccc12 | 5% | 5% | 17% | ? | 2% | -2%
Cc1ccc2nc(CSc3nc(C)cc(C)c3C#N)[nH]c2c1 | ? | 12% | ? | ? | 3.4µM* | 4.5µM*
CCOc1ccccc1NC(=O)CSc1nc2c(oc3ccccc32)c(=O)n1-c1ccc(C)c(C)c1 | · | · | · | · | -1% | 3%
Cc1ccc(CNC(=O)CSc2ccsc2[N+](=O)[O-])cc1 | ? | ? | 1.4µM* | ? | ? | ?
COc1ccc(C(=O)NC(=S)NNC(=O)c2ccco2)cc1 | 3% | -3% | -2% | -11% | 0% | ·
CCCCc1ccc(NC(=O)c2cnccn2)cc1 | ? | 0.5µM* | 0.79µM* | ? | 2.4µM* | 3.2µM*
c1ccc2c(N3CCNCC3)nc(-c3ccc4c(c3)OCO4)nc2c1 | · | · | · | · | · | -6%
COc1ccc2nc(N3CCCC(C(=O)NCCCN4CCN(C)CC4)C3)sc2c1 (configuration not stated) | 14% | 0% | 16% | ? | 17µM* | -2%
Clc1ccccc1-c1nn2c(-c3ccncc3)nnc2s1 | -46% | 1% | 0% | 10µM* | 4% | -6%
Cc1ccc(-n2ncc3c(N4CCCCCC4)ncnc32)cc1 | · | · | · | · | 0.12µM* | ·
Cc1cc([N+](=O)[O-])cc(/C=N\NC(=O)C2COc3ccccc3O2)c1O (configuration not stated) | 3% | -1% | -2% | 21µM* | -13% | ·
COc1ccc(-c2noc(N3CCC(C(=O)N(C)c4cc(Cl)ccc4OC)CC3)n2)cc1 | · | · | · | · | -8% | ·
CCNC(=O)c1nn(-c2ccccc2C)nc1CO | · | · | · | · | -2% | -10%
